Data: the supplement of paper PMC12669032
A number with no mark means an inactive call.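 The calls were made as follows: active = AUC reduced over 20% with Padj below 0.05 in at least 2 of 3 replicates; inactive = otherwise.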

How the values were obtained:
Test in all cases: growth AUC relative to DMSO control (median of replicates) (fraction); higher = more growth (less inhibition), active = hit call of the paper
Settings in all cases: 20 µM; 24 h
[1] = tested on: Akkermansia muciniphila
In short: (§1)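 Starting at OD600 0.05, gut bacterial monocultures in mGAM were grown anaerobically at 37 °C with 20 µM compound (1% DMSO) under pierced gas-permeable seals. OD600 was read every hour for 24 h, and the lowest OD of each curve was set to 0. Area under the growth curve was normalised to the plate median of solvent-only wells, or to row and column medians on the industrial chemical plate, and the median of three biological replicates grown on separate days is given.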

[2] = tested on: Bacteroides caccae
In short: as §1

[3] = tested on: Bacteroides clarus
In short: as §1

[4] = tested on: Bacteroides dorei
In short: as §1

[5] = tested on: Bacteroides stercoris
In short: as §1

[6] = tested on: Bacteroides thetaiotaomicron
In short: as §1

[7] = tested on: Bacteroides uniformis
In short: as §1

[8] = tested on: Bifidobacterium longum subsp. longum
In short: as §1

[9] = tested on: Clostridium difficile
In short: as §1

[10] = tested on: Collinsella aerofaciens
In short: as §1

[11] = tested on: Coprococcus comes
In short: as §1

[12] = tested on: Escherichia coli ED1a
In short: as §1

[13] = tested on: Escherichia coli IAI1
In short: as §1

[14] = tested on: Eubacterium rectale
In short: as §1

[15] = tested on: Fusobacterium nucleatum subsp. animalis
In short: as §1

[16] = tested on: Lactobacillus gasseri
In short: as §1

[17] = tested on: Lactobacillus paracasei
In short: as §1

[18] = tested on: Odoribacter splanchnicus
In short: as §1

[19] = tested on: Parabacteroides distasonis
In short: as §1

[20] = tested on: Parabacteroides merdae
In short: as §1

| SMILES | growth AUC [1] | growth AUC [2] | growth AUC [3] | growth AUC [4] | growth AUC [5] | growth AUC [6] | growth AUC [7] | growth AUC [8] | growth AUC [9] | growth AUC [10] | growth AUC [11] | growth AUC [12] | growth AUC [13] | growth AUC [14] | growth AUC [15] | growth AUC [16] | growth AUC [17] | growth AUC [18] | growth AUC [19] | growth AUC [20] |
| --- | --- | --- | --- | --- | --- | --- | --- | --- | --- | --- | --- | --- | --- | --- | --- | --- | --- | --- | --- | --- |
| CC(C)(C)C(O)C(Oc1ccc(-c2ccccc2)cc1)n1cncn1 (mixture of isomers) | 1.01 | 0.919 | 0.874 | 0.926 | 1.11 | 0.938 | 0.899 | 0.847 | 0.924 | 0.995 | 1 | 1.01 | 1.05 | 0.964 | 1.07 | 0.949 | 0.958 | 0.952 | 0.918 | 0.976 |
| CCCN(CC)CC1COC2(CCC(C(C)(C)C)CC2)O1 (stereo not given) | 0.871 | 0.99 | 0.952 | 1.07 | 0.87 | 1.02 | 1.04 | 0.79 | 0.985 | 0.981 | 0.993 | 1 | 0.959 | 0.987 | 0.899 | 1.04 | 0.947 | 0.978 | 0.966 | 0.965 |
| CCOP(=O)(OCC)OCC | 1.06 | 0.991 | 1.03 | 0.972 | 1.03 | 1.02 | 1.03 | 0.971 | 0.989 | 0.967 | 1.01 | 1.01 | 1.07 | 1.01 | 1.07 | 0.931 | 0.964 | 1.05 | 1.03 | 1.05 |
| CCCN(CCOc1c(Cl)cc(Cl)cc1Cl)C(=O)n1ccnc1 | 1.05 | 0.886 | 0.967 | 0.941 | 1.14 | 0.869 | 0.836 | 0.89 | 0.982 | 1.02 | 0.487 (active) | 1.01 | 1.01 | 0.591 (active) | 1 | 1.11 | 1.17 | 0.94 | 0.871 | 0.843 |
| CC(C)Oc1cc(-n2nc(C(C)(C)C)oc2=O)c(Cl)cc1Cl | 1.21 | 0.984 | 0.942 | 0.982 | 0.884 | 0.987 | 0.898 | 0.962 | 0.932 | 0.921 | 1.01 | 0.96 | 0.993 | 1.04 | 1 | 0.803 | 1.01 | 0.967 | 0.705 (active) | 0.96 |
| O=[N+]([O-])c1cc(C(F)(F)F)c(Cl)c([N+](=O)[O-])c1Nc1ncc(C(F)(F)F)cc1Cl | 1.01 | 0.55 (active) | 0.322 (active) | 0.672 (active) | 0.00814 (active) | 0.0138 (active) | 0.0147 (active) | 0.705 (active) | 0.914 | 0.886 | 0.953 | 0.98 | 0.986 | 0.995 | 0.885 | 0.807 | 0.578 (active) | 1.02 | 0.905 | 0.0369 (active) |
| CCCCN(CCCC)N=O | 0.985 | 1.01 | 1.02 | 1.01 | 1 | 1 | 1 | 1.01 | 1.01 | 1.03 | 0.982 | 0.995 | 1 | 1.02 | 1.02 | 1.11 | 1.02 | 1 | 1.16 | 1.01 |
| CCOP(=O)(NC(C)C)Oc1ccc(S(C)(=O)=O)c(C)c1 (stereo not given) | 1.03 | 1.01 | 1.04 | 1.04 | 1.05 | 1.02 | 1.01 | 0.986 | 1.04 | 1.01 | 1.06 | 1.03 | 1.02 | 1.03 | 1.03 | 0.993 | 1.03 | 1.05 | 1.06 | 1.04 |
| CC(C)N1C(=O)N(c2ccccc2)CSC1=NC(C)(C)C | 0.893 | 0.957 | 0.902 | 0.946 | 0.977 | 0.927 | 0.981 | 0.99 | 1.02 | 0.971 | 0.943 | 0.967 | 1.02 | 0.956 | 0.966 | 0.963 | 1.03 | 1.02 | 0.946 | 0.997 |
| O=C(O)COc1nc(Cl)c(Cl)cc1Cl | 1.13 | 0.874 | 0.989 | 0.94 | 1.19 | 1 | 0.993 | 1.04 | 0.963 | 0.99 | 0.867 | 0.971 | 1.01 | 1.15 | 1.1 | 0.818 | 1.01 | 0.992 | 0.781 | 1.01 |
| CC(=O)CC(c1ccco1)c1c(O)c2ccccc2oc1=O (stereo not given) | 0.866 | 1.01 | 0.957 | 1 | 1 | 0.98 | 0.968 | 0.95 | 1.02 | 0.967 | 1.01 | 0.994 | 0.987 | 0.985 | 0.986 | 1.03 | 1.05 | 0.978 | 0.958 | 1.01 |
| Cn1cc(-c2ccccc2)c(=O)c(-c2cccc(C(F)(F)F)c2)c1 | 0.9 | 0.923 | 0.999 | 1.01 | 1.06 | 0.967 | 0.977 | 1.04 | 0.994 | 0.939 | 1.02 | 0.978 | 0.968 | 0.998 | 0.907 | 0.963 | 0.983 | 0.974 | 0.999 | 0.943 |
| CNC(=O)O/N=C(\C)C(C)S(C)=O (stereo not given) | 0.963 | 0.997 | 0.976 | 0.996 | 1 | 0.983 | 0.997 | 0.996 | 1 | 0.995 | 1.01 | 1.02 | 0.987 | 0.914 | 1.02 | 0.881 | 1.02 | 1.04 | 1.05 | 1.02 |
| CCOP(=O)(OCC)O/C(=C/Br)c1ccc(Cl)cc1Cl | 1.06 | 0.94 | 0.952 | 0.948 | 0.879 | 0.89 | 0.821 | 0.991 | 0.978 | 1.06 | 1.01 | 0.976 | 0.973 | 1.04 | 0.996 | 0.976 | 0.996 | 1.02 | 0.547 (active) | 0.898 |
| CC(C)c1ccc(NC(=O)N(C)C)cc1 | 1.04 | 0.978 | 0.987 | 1.02 | 0.937 | 1.02 | 1.02 | 1.18 | 0.995 | 0.947 | 0.979 | 0.972 | 0.97 | 1.05 | 1.07 | 0.934 | 0.98 | 1.12 | 0.998 | 0.935 |
| COC(=O)C(C)Oc1ccc(Oc2ccc(Cl)cc2Cl)cc1 (stereo not given) | 0.924 | 0.963 | 0.951 | 1.04 | 0.795 | 0.986 | 0.963 | 0.919 | 1.01 | 0.958 | 0.97 | 0.99 | 0.993 | 1.12 | 0.953 | 1.06 | 0.999 | 1 | 0.973 | 0.96 |
